# Several values for one entry are separate records, joined by “and”; a condition that tells them apart may be missing. Equal values may be shown once. For some assays here: Potency and affinity values are given separately. Activity calls are given as the source filed them.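 Rule for the calls: active = z-score of at least 1.8 in each of two replicates, scored against plate mean and spread of sample wells; inactive = the rest.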
# How the values were obtained:
# [1] = polyglutamine-triggered caspase-3 activation inhibitors, cell-based (AID 1583); conditions: polyglutamine-induced caspase-3 activation, cell assay; stronger effect = higher value;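 tested at 10 µM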
# [2] = suppressors of polyQ aggregation in yeast, 75Q-TubU reporter (AID 1593); conditions: Yeast 75Q polyglutamine aggregation reporter
# [3] = rescue of polyQ-huntingtin neuronal dysfunction in worms, whole organism, C. elegans mechanosensory neurons, N-terminal huntingtin (AID 1599); conditions: touch response, stronger effect = higher value
# [4] = inhibitors of mitochondrial cytochrome c release, biochemical, purified mitochondria (AID 1603); conditions: stronger effect = lower value;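 note: mouse liver mitochondria challenged with calcium chloride; signal normalized to the plate average as 100%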
# [5] = inhibitors of polyQ protein aggregation (AID 1604); conditions: polyglutamine-induced protein aggregation inhibition assay; stronger effect = higher value; tested at 2.5 µM
# [6] = enhancers of glutamate uptake in motor neurons, MN-1 cell line (AID 1612); conditions: MN-1 motor neuron cells, stronger effect = higher value;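 note: tested at 1 µM final; 0% = mean of DMSO vehicle wells on each plate; positive means more glutamate uptake than control and negative means less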
# [7] = suppressors of polyglutamine aggregation in yeast, 75Q-TubH (AID 1616); conditions: S. cerevisiae 75Q-TubH polyglutamine aggregation suppression; stronger effect = higher value
# [8] = viability rescue of complex I mutant cybrids, primary screen, cell-based, galactose medium, ATP luminescence (AID 1645843); conditions: complex I mutant cybrid cells, 72 h, stronger effect = higher value;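 note: positive z means more ATP and so rescue of galactose-driven cybrid death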
# [9] = reducers of polyQ inclusions in PC12 cells, cell-based, NGF-treated PC12, GFPQ80 (AID 1614); conditions: PC12 NGF-treated GFP-polyQ80 inclusion reduction;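 note: lower means fewer inclusions and 0 means no inclusions at all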
smiles,measurement,setting,value
CC(C)[C@@H](C)/C=C/[C@@H](C)C1CC[C@H]2/C(=C/C=C3\C[C@@H](O)CC[C@@H]3C)CCC[C@]12C (stereo not given in full),inhibition,[1],63.6%
same,score,[2],0.42
same,rescue above control,[3],5.3
same,cytochrome c release ratio,[4],0.91
same,inhibition of aggregation,[5],83.3%
same,glutamate uptake change,[6],-13.9%
same,aggregation suppression score,[7],0.578
O=c1c2ccc(C(F)(F)F)cc2ncn1CCC1CCCCN1C1CCCC1 (stereo not given),z-score,[8],-0.69 (inactive)
COc1cccc2c(C)cc(N3CCC[C@H]3CO)nc12,z-score,[8],-0.095 (inactive)
CNCc1cn(C2CCN(CCC(C)CC(C)(C)C)CC2)nn1 (stereo not given),z-score,[8],-0.49 (inactive)
COc1cccc(C(=O)c2ccccc2O)c1O,inhibition,[1],-4.26%
same,score,[2],0.2
same,rescue above control,[3],0
same,cytochrome c release ratio,[4],1.59
same,inhibition of aggregation,[5],85.8%
same,glutamate uptake change,[6],-9.84%
same,aggregation suppression score,[7],0.104
Cn1ncc(NC(=O)CCc2cn3ccccc3n2)n1,z-score,[8],0.67 (inactive)
Cc1nc(C(C)Nc2ncnc3sccc23)cs1 (stereo not given),z-score,[8],0.845 (inactive)
O=C(C1CCCCCC1)N1CCC(n2cc(-c3ccccc3)nn2)CC1,z-score,[8],-0.495 (inactive)
CCN(C(=O)c1cc(-c2cnc(C3CC3)nc2)nc2cc(C)ccc12)C(C)C,z-score,[8],1.41 (inactive)
CC(C)Cc1cn(C2CCN(C3Cc4ccccc4C3)CC2)nn1,z-score,[8],-0.99 (inactive)
CCC(=O)OC1CCC2C3CCc4cc(O)ccc4C3CCC12C (stereo not given),inhibition,[1],6.67%
same,score,[2],0.64
same,rescue above control,[3],-1.7
same,cytochrome c release ratio,[4],1.72
same,inhibition of aggregation,[5],85.9%
same,glutamate uptake change,[6],-23.3%
same,aggregation suppression score,[7],0.421
CC(=O)c1cc(CC(=O)NCc2cc(F)c(F)cc2F)cs1,z-score,[8],-0.01 (inactive)
Fc1ccc(C(c2ccccc2)(c2ccccc2F)n2ccnc2)cc1 (stereo not given),inhibition,[1],-9.56% and 14%
same,score,[2],1.45 and 0.36
same,rescue above control,[3],12 and 6.65
same,cytochrome c release ratio,[4],3.37 and 1.21
same,glutamate uptake change,[6],5.37% and 7.94%
same,inclusion score,[9],2
same,aggregation suppression score,[7],1.35 and 0.117
CCCc1noc(CN(C)C(=O)CCc2ccc(C)c(C)c2)n1,z-score,[8],-0.575 (inactive)
Cc1nsc(NC(=O)NCc2ccccc2OC(F)(F)F)n1,z-score,[8],0.2 (inactive)
CCn1ncc2[nH]c(-c3c(OC)ccc4ccccc34)nc21,z-score,[8],0.04 (inactive)
CN1CCN(C2CCCCCC2)CC1CCO (stereo not given),z-score,[8],-0.575 (inactive)
CCCc1cn(C2CCN(C(=O)CC3CC(C)(C)NC(C)(C)C3)CC2)nn1,z-score,[8],-0.53 (inactive)
Cc1ccc2c(C(=O)N3CCCCC3C)cc(-c3cnn(C(C)C)c3)nc2c1 (stereo not given),z-score,[8],-0.16 (inactive)
COc1ccc(C(=O)N2CCN(C(=O)c3cc(C)c(C)cc3C)CC2)cc1,z-score,[8],0.125 (inactive)
Cc1ccc(C(=O)N2CCNC(=O)C2Cc2ccccc2)cc1F (stereo not given),z-score,[8],-0.505 (inactive)
CCCn1cc(-c2ccnc(NCc3cn4cccc(C)c4n3)n2)c(C)n1,z-score,[8],-1.07 (inactive)
Cc1ccc(C(=O)NCC2CCCN(C(=O)C3CC3)C2)cn1 (stereo not given),z-score,[8],-0.52 (inactive)
Fc1ccc(-n2cc(-c3ccnc(NCc4cnc5ccccn45)n3)cn2)cc1,z-score,[8],-0.035 (inactive)
Cc1nc(C(=O)N2CCCC(Cn3cc(-c4ccsc4)nn3)C2)cs1 (stereo not given),z-score,[8],-0.08 (inactive)
Cn1ccnc1C(=O)c1cccc(-c2ccccc2Cl)c1,z-score,[8],-0.515 (inactive)
Cc1c(C(=O)N2CCSCC2)c(-c2ccccc2)nn1-c1ccccc1,z-score,[8],1.96 (inactive)
COc1ccccc1OC(C)c1nc(Cc2cccc(C(F)(F)F)c2)no1 (stereo not given),z-score,[8],0.51 (inactive)
CCN(C(=O)c1cc(-c2cnc(C(C)C)nc2)nc2cc(F)ccc12)C(C)C,z-score,[8],-0.47 (inactive)
CCn1nc(CC(C)C)cc1C(=O)N1CCC(n2cc(C(C)(C)O)nn2)CC1,z-score,[8],-0.53 (inactive)
CC(C)Cc1cn(C2CCN(C(=O)CC3CCCCCC3)CC2)nn1,z-score,[8],2.74 (active)
CCOC(=O)c1ccc(N2CCC(c3ccc(F)cc3)C2)nc1 (stereo not given),z-score,[8],0.975 (inactive)
Cc1nn(C)c(C)c1-c1ccnc(N2CCC(c3ccccc3Cl)C2)n1 (stereo not given),z-score,[8],-1.27 (inactive)
Cc1ccc(F)cc1-c1cccc(C(=O)c2nccn2C)c1,z-score,[8],-0.54 (inactive)
O=C(CC1CCCCCC1)N1CCC(Cn2cc(CO)nn2)CC1,z-score,[8],-0.5 (inactive)
CCCn1nc(NC(=O)Cn2ccc(-c3ccc(F)cc3)n2)c2ccccc21,z-score,[8],-1.28 (inactive)
OC[C@@H](Cc1ccccc1)NC1CCCCCC1,z-score,[8],-0.55 (inactive)
c1cnn(-c2ccc(N3CCC(N4CCC4)CC3)cc2)c1,z-score,[8],-0.48 (inactive)
Cc1ccc(-c2ccn(CC(=O)Nc3nn(C)c4ccccc34)n2)s1,z-score,[8],2.7 (active)
CC(CCCC(C)(C)O)CCNCC1(CO)CCC1 (stereo not given),z-score,[8],-0.48 (inactive)
CCC1CN(C(=O)c2cc(-c3cnn(C)c3)nc3c(C)c(C)ccc23)CCO1 (stereo not given),z-score,[8],3.04 (active)
O=C1NCCN(C(=O)c2ccc(Cl)cc2)C1Cc1ccccc1 (stereo not given),z-score,[8],0.59 (inactive)
CCCN(C(=O)c1cccc(C#CC(C)(C)O)c1)C(CC)CC,z-score,[8],-0.23 (inactive)
Cc1ccc2c(C(=O)N3CCCCC3)cc(-c3cnn(C(C)C)c3)nc2c1,z-score,[8],-0.385 (inactive)
CC1CCCN1C(=O)c1cc(-c2cnn(C(C)C)c2)nc2cc(F)ccc12 (stereo not given),z-score,[8],-0.72 (inactive)
COC(=O)c1nn(CC(=O)Nc2cnn(C)n2)c2ccccc12,z-score,[8],1.92 (inactive)
Cc1cc(N2CCC(Cn3cc(CN)nn3)CC2)nc(-c2ccccc2O)n1,z-score,[8],-1.23 (inactive)
Cc1nn(C)cc1-c1ccnc(NCCc2nc(-c3ccccn3)no2)n1,z-score,[8],-0.82 (inactive)
CC1(C)CC(CC(=O)N2CCC(n3cc(C(C)(C)O)nn3)CC2)CC(C)(C)N1,z-score,[8],-0.57 (inactive)
COc1cccc2ccc(-c3ccc(C(C)=O)cc3)nc12,z-score,[8],2.67 (active)
COC(=O)c1ccc(N2CCC(c3ccccc3Cl)C2)nc1 (stereo not given),z-score,[8],0.895 (inactive)
O=c1c2cccc(F)c2ncn1CCC1CCCCN1C1CCCC1 (stereo not given),z-score,[8],-0.825 (inactive)
Cc1cccc(-n2cc(CN(C)C(=O)C(=O)c3ccco3)cn2)c1,z-score,[8],0.6 (inactive)
Cc1cnc(CNC(=O)c2cccc(Nc3ncnc4c3cnn4C)c2)cn1,z-score,[8],-0.83 (inactive)
Cc1cc(C)n(CC(C)n2cnc3sc4c(c3c2=O)CCCCC4)n1 (stereo not given),z-score,[8],2.45 (active)
COc1ccc2c(C(=O)N(C)CCc3ccccn3)cc(-c3cnn(C)c3)nc2c1,z-score,[8],-0.54 (inactive)
Cc1ccc(-c2nn(CC(=O)Nc3cnn(C)n3)c3ccccc23)c(F)c1,z-score,[8],-0.4 (inactive)
Cc1nn(C)c(C)c1-c1ccnc(N2CCC(C(=O)NCc3ccccn3)CC2)n1,z-score,[8],1.16 (inactive)
O=C(Nc1nc(-c2ccccc2)ns1)N1CCN(C2CCCCC2)C(=O)C1,z-score,[8],-0.54 (inactive)
Cc1ccc(NC(=O)c2csc(Cc3ccccc3)n2)cn1,z-score,[8],-1.08 (inactive)
O=C(CCC1CC1)Nc1ccnn1C1CCCCC1,z-score,[8],0.01 (inactive)
CCC(CC)CN1CCC(NS(C)(=O)=O)CC1,z-score,[8],-0.53 (inactive)
CC(C)c1ncc(-c2cc(C(=O)N(C)C(C)C)c3ccc(F)cc3n2)cn1,z-score,[8],-0.51 (inactive)
C=C1C2(C(=O)N3CCC(c4ccccc4F)C3)CCC(C2)C1(C)C (stereo not given),z-score,[8],1.09 (inactive)
COC(=O)CN1CCN(c2cc(OC)ncn2)CC1=O,z-score,[8],-0.535 (inactive)
O=C(NC(Cn1cccn1)c1ccccc1)c1ccc2nccnc2c1 (stereo not given),z-score,[8],1.25 (inactive)
CC(CCCC(C)(C)O)CCN1CCC(N(C)CCO)CC1 (stereo not given),z-score,[8],-0.505 (inactive)
O=c1c2sc(-c3ccc(F)cc3)cc2ncn1Cc1nc2ccccc2[nH]1,z-score,[8],0.44 (inactive)
O=C(CC1CCCCCC1)N1CCC(n2cc(C3CC3)nn2)CC1,z-score,[8],-0.455 (inactive)
COc1cccc(CC(=O)NCc2ccsc2)c1,z-score,[8],-0.32 (inactive)
CCCCC(CO)NC(C)CCc1ccc(OC)cc1 (stereo not given),z-score,[8],-0.47 (inactive)
